PubChem BioAssay (Tox21)
Inconclusive results are not listed. The source made the active and inactive calls. Unless noted, calls follow the shape of the full dose curve.

How the values were obtained:
[1] = target: KiSS-1 receptor (Homo sapiens) (UniProt Q969F8); assay: Human kisspeptin (KISS1R) small molecule agonists, calcium flux assay in KISS1R-HEK293 cells (AID 1920064; active = well fitted activation curve with a large enough effect in the repeat runs)
How it was run: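 After overnight (18 h) culture at 37 C/5% CO2, human KISS1R-HEK293 cells received calcium dye for 1 h, then test compound; emission at 540 nm (excitation 480 nm) was tracked for 3 min.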

[2] = G protein-coupled receptor (GPCR) small molecule agonists, calcium flux assay: HEK293 wild type cell line counter screen (AID 1920065)
How it was run: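 Following 18 h incubation at 37 C/5% CO2, plates got calcium dye for 1 h; compounds, ATP or DMSO were then pinned in and fluorescence followed kinetically (480/540 nm).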

[3] = p53 small molecule agonists, cell-based qHTS assay with human liver microsomes (AID 1963577)
How it was run: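 Fluorescence of the beta-lactamase reporter in p53RE-bla cells, detected with LiveBLAzer substrate (2 h, room temperature, dark), served as the read-out after 16 h compound exposure at 37 C with human liver microsomes and NADPH, each 0.5 mg/mL final.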

[4] = p53 small molecule agonists, cell-based qHTS assay with rat liver microsomes (AID 1963578)
How it was run: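 Cells carrying a p53 response element–beta-lactamase reporter were plated and rested 5 h, then dosed with compound in DMSO plus rat liver microsomes and NADPH, each at 0.5 mg/mL final. After 16 h at 37 C, LiveBLAzer substrate was added for 2 h.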

[5] = p53 small molecule agonists, cell-based qHTS assay with human liver microsomes: qHTS cell viability counter screen (AID 1963579); also: nearly all actives have a fitted effect of over 45% in size
How it was run: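 Cytotoxicity counter screen: p53RE-bla, 4,000 cells/well; 5 h settle, 37 C/5% CO2; cpd + HLM 0.5 mg/mL + NADPH 0.5 mg/mL (final); 16 h, 37 C; CellTiter-Glo, 30 min RT, luminescence.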

[6] = p53 small molecule agonists, cell-based qHTS assay with rat liver microsomes: qHTS cell viability counter screen (AID 1963580); also: nearly all actives have a fitted effect of over 45% in size
How it was run: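 Counter screen for cytotoxicity under metabolic activation: rat liver microsomes and NADPH, 0.5 mg/mL final each, added with compounds to p53RE-bla HCT-116 cells; 16 h at 37 C, then ATP luminescence read.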

[7] = p53 small molecule agonists, cell-based qHTS assay: qHTS cell viability counter screen (AID 1963581); also: nearly all actives have a fitted effect of over 45% in size
How it was run: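 qHTS counter screen: 16 h compound exposure at 37 C of p53RE-bla HCT-116 cells (4,000 per well, seeded 5 h prior), cell viability by ATP luminescence.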

[8] = p53 small molecule agonists, cell-based qHTS assay (AID 1963582; active = well fitted activation curve with a large enough effect in the signal ratio in the repeat runs, not every such curve was filed as active; the % refers to the signal ratio)
How it was run: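 Measured: fluorescence from cleaved LiveBLAzer substrate. System: p53RE-bla cells, 16 h compound treatment at 37 C, 2 h substrate step at room temperature.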

[9] = target: 5-hydroxytryptamine receptor 2A (Homo sapiens) (UniProt P28223); assay: 5-hydroxytryptamine receptor 2A (HTR2A) small molecule antagonists, cell-based qHTS assay (AID 1963586); also: nearly all actives have a fitted effect of over 45% in size
How it was run: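 CHO cells stably expressing human HTR2A were plated for 18 h at 37 C, then loaded with calcium dye for 1 h. Compounds were preincubated 5 min at room temperature before DOI (4 nM solution) was added. Kinetic fluorescence was read for 3 min.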

[10] = target: 5-hydroxytryptamine receptor 2A (Homo sapiens) (UniProt P28223); assay: 5-hydroxytryptamine receptor 2A (HTR2A) small molecule agonists, cell-based qHTS assay (AID 1963587); also: nearly all actives have a fitted effect of over 30% in size
How it was run: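 HTR2A-CHO cells, plated 18 h at 37 C/5% CO2, dye-loaded 1 h at 37 C; compounds in DMSO added by pin tool (agonist mode). Intracellular calcium flux read as kinetic fluorescence on FDSS over 2 min at 1 s intervals.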

[11] = target: Muscarinic acetylcholine receptor M1 (Homo sapiens) (UniProt P11229); assay: Cholinergic receptor muscarinic 1 (CHRM1) small molecule antagonists, cell-based qHTS assay (AID 1963588); also: nearly all actives have a fitted effect of over 40% in size
How it was run: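 Compounds were tested at 15 concentrations in three independent runs. Dye-loaded CHRM1-CHO cells were exposed 5 min at room temperature before stimulation by acetylcholine added at 50nM. Intracellular calcium was read kinetically on FDSS for 3 min.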

[12] = target: Muscarinic acetylcholine receptor M1 (Homo sapiens) (UniProt P11229); assay: Cholinergic receptor muscarinic 1 (CHRM1) small molecule agonists, cell-based qHTS assay (AID 1963589); also: nearly all actives have a fitted effect of over 35% in size
How it was run: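 Kinetic fluorescence (1 s intervals) of calcium-sensitive dye in human M1 CHO cells after compound addition; cells pre-incubated 18 h at 37 C/5% CO2 and dye-loaded 1 h.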

[13] = target: Beta-2 adrenergic receptor (Homo sapiens) (UniProt P07550); assay: Adrenergic beta2 receptor (ADRB2) small molecule antagonists, cell-based qHTS assay (AID 1963592); also: series mostly up to about 92 µM; nearly all actives have a fitted effect of over 50% in size
How it was run: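 Assay format: CHO-ADRB2 cells, 18-20hr seeding at 37C/5% CO2, then compound plus 1nM isoproterenol agonist mix for 0.5hr RT. Homogeneous time-resolved fluorescence cAMP detection after 1hr, expressed as 665/615 nm ratio.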

[14] = target: Beta-2 adrenergic receptor (Homo sapiens) (UniProt P07550); assay: Adrenergic beta2 receptor (ADRB2) small molecule agonists, cell-based qHTS assay (AID 1963593);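 also: CHO cells stably overexpressing human ADRB2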
How it was run: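 CHO cells stably over-expressing ADRB2 were plated overnight at 37C, then dosed with compounds plus a stimulation mix containing 100uM IBMX and 25uM Ro-20-1724 for 0.5hr at room temperature. cAMP was measured by HTRF competition, 1hr.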

[15] = target: D(2) dopamine receptor (Homo sapiens) (UniProt P14416); assay: Dopamine D2 receptor (DRD2) small molecule agonists, cell-based qHTS assay (AID 1963594); also: nearly all actives have a fitted effect of over 35% in size
How it was run: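 HEK293 cells stably expressing DRD2 were cultured 24 h at 37 C, then given Ro20-1724 (0.1 mM final) and compounds for 10 min at room temperature. NKH477 (200nM) was then added for 30 min. cAMP was read by HTRF.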

[16] = target: D(2) dopamine receptor (Homo sapiens) (UniProt P14416); assay: Dopamine D2 receptor (DRD2) small molecule antagonists, cell-based qHTS assay (AID 1963595; active = well fitted inhibition curve with a large enough effect in the signal ratio in the repeat runs, with a control signal flat; the % refers to the signal ratio)
How it was run: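 Human DRD2 antagonist qHTS measuring cAMP by HTRF. The cells are exposed to compound for 10 min, then to NKH477 (200 nM) and quinpirole (12 nM) for 30 min at RT, with Ro20-1724 (0.1 mM) present throughout.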

[17] = Nuclear factor erythroid 2-related factor 2/antioxidant responsive element (Nrf2/ARE) small molecule agonists: luciferase reporter gene qHTS assay in human keratinocytes (AID 1919969); also: nearly all actives have a fitted effect of over 35% in size
[18] = target: Gonadotropin-releasing hormone receptor (Homo sapiens) (UniProt P30968); assay: Human gonadotropin-releasing hormone receptor (GnRHR) small molecule agonists, calcium flux assay in GnRHR-HEK293 cells (AID 1920063); also: nearly all actives have a fitted effect of over 35% in size
How it was run: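 Stable human GnRHR HEK293 line. 18 h plating, then calcium dye for 1 h at 37 C. Agonist-mode compound addition from DMSO stocks; fluorescence monitored 3 min.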

[19] = cAMP Responsive Elements (CRE) small molecule agonists, cell-based qHTS assay (AID 1963590)
How it was run: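 Test agents in DMSO were incubated 3 h at 37 C/5% CO2 with CRE-bla HEK 293T cells seeded 18 h earlier; LiveBLAzer B/G FRET substrate was added and read after 2 h at room temperature.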

[20] = cAMP Responsive Elements (CRE) small molecule antagonists, cell-based qHTS assay (AID 1963591; active = well fitted inhibition curve with a large enough effect in the signal ratio in the repeat runs, not every such curve was filed as active; the % refers to the signal ratio)
How it was run: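 Reporter line CRE-bla HEK 293T in dialyzed-FBS DMEM; cells preincubated 18 h, treated 3 h with compound plus NKH477 (0.25 uM final); LiveBLAzer FRET, 2 h RT.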
% is scaled to controls: 0 for no effect and ±100 for the full control effect.

Chain of D(2) dopamine receptor (Homo sapiens) (P14416 whole entry, looked up): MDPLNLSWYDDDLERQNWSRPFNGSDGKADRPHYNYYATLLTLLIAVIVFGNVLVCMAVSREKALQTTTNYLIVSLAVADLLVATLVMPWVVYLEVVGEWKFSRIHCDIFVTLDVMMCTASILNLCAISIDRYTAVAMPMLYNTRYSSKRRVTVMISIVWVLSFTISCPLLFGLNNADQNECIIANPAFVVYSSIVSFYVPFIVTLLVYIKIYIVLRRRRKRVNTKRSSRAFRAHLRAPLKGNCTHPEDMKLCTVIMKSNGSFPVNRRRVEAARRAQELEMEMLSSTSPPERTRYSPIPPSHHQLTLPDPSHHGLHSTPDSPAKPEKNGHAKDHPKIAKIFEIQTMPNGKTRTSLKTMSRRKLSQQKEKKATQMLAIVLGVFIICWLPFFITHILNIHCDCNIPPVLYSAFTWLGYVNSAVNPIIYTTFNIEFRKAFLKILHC
Chain of Muscarinic acetylcholine receptor M1 (Homo sapiens) (P11229 whole entry, looked up): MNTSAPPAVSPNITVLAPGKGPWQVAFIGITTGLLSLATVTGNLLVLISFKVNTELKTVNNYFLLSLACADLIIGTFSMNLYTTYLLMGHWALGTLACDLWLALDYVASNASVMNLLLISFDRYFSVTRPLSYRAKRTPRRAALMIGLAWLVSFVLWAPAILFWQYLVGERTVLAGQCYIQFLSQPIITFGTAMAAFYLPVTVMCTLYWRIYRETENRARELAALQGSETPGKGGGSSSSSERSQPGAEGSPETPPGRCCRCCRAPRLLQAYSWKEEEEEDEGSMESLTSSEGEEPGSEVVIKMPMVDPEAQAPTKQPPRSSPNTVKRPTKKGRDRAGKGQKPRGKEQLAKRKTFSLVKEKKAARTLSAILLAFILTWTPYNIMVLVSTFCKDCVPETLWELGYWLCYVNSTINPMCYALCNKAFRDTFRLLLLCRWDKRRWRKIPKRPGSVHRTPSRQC
Chain of KiSS-1 receptor (Homo sapiens) (Q969F8 whole entry, looked up): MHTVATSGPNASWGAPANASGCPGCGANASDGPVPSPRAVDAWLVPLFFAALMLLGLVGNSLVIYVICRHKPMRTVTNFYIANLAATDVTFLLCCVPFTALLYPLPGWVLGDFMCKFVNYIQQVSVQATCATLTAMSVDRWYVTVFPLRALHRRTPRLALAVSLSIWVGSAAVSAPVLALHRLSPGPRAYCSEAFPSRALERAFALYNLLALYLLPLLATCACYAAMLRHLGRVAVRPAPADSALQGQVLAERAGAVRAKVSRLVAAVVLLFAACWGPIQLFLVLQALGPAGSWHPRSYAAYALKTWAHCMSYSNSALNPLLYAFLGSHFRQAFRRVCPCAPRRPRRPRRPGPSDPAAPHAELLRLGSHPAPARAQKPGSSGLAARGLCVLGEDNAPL
Chain of Gonadotropin-releasing hormone receptor (Homo sapiens) (P30968 whole entry, looked up): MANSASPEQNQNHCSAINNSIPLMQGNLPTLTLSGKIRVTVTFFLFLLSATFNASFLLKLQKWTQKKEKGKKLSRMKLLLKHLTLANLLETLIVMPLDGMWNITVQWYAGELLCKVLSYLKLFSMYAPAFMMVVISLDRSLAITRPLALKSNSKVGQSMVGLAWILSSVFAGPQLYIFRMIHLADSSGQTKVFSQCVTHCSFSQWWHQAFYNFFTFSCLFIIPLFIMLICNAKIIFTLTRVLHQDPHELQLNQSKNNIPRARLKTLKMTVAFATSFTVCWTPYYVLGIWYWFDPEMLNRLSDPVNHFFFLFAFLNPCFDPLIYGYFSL
Chain of 5-hydroxytryptamine receptor 2A (Homo sapiens) (P28223 whole entry, looked up): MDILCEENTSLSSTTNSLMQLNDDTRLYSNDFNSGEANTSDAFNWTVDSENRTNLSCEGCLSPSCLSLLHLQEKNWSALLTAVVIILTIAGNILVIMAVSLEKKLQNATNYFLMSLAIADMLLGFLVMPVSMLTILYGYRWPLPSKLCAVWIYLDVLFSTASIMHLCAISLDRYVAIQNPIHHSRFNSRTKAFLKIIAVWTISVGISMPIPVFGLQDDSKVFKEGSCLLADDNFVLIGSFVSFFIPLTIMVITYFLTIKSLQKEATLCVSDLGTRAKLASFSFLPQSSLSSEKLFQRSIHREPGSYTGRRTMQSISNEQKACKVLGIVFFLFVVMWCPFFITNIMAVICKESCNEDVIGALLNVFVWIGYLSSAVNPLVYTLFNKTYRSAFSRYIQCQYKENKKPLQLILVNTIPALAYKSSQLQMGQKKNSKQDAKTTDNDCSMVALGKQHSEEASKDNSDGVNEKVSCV
Chain of Beta-2 adrenergic receptor (Homo sapiens) (P07550 whole entry, looked up): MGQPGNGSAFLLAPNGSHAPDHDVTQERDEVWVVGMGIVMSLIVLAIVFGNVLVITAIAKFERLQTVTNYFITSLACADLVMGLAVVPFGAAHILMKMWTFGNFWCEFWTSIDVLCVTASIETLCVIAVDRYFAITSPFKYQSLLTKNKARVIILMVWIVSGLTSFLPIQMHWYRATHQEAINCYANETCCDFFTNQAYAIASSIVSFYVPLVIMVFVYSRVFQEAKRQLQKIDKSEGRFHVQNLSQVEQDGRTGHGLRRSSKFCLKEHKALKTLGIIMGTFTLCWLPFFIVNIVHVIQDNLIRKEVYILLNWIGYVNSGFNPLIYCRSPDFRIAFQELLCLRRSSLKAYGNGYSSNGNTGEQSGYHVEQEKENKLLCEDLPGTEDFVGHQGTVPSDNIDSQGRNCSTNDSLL

c1ccc2c(c1)CCC2
inactive: Potency [1] | Potency [2] | Potency [3] | Potency [4] | Potency [5] | Potency [6] | Potency [7] | Potency [8] | Potency [9] | Potency [10] | Potency [11] | Potency [12] | Potency [13] | Potency [14] | Potency [15] | Potency [16]

CC(COCCO)OCCO (stereo not drawn)
inactive: Potency [17] | Potency [18] | Potency [2] | Potency [3] | Potency [4] | Potency [5] | Potency [6] | Potency [7] | Potency [9] | Potency [10] | Potency [11] | Potency [12] | Potency [19] | Potency [20] | Potency [15] | Potency [16]

CCCCCCOCCOCCO
inactive: Potency [18] | Potency [1] | Potency [5] | Potency [6] | Potency [7] | Potency [9] | Potency [10] | Potency [11] | Potency [12] | Potency [19] | Potency [20] | Potency [13] | Potency [16]

O=C(c1ccccc1)c1ccccc1O
inactive: Potency [18] | Potency [1] | Potency [2] | Potency [5] | Potency [6] | Potency [7] | Potency [9] | Potency [10] | Potency [11] | Potency [12] | Potency [20] | Potency [13] | Potency [15] | Potency [16]

Nc1nccs1
inactive: Potency [17] | Potency [1] | Potency [2] | Potency [3] | Potency [4] | Potency [5] | Potency [7] | Potency [8] | Potency [9] | Potency [11] | Potency [12] | Potency [19] | Potency [20] | Potency [13] | Potency [14] | Potency [15] | Potency [16]

O=C(O)CN(CCCN(CC(=O)O)CC(=O)O)CC(=O)O
inactive: activity, positive = activation [17] -12.6% [at 19 µM] | activation [1] -0.261% [at 15.8 µM] | activation [2] 9.2% [at 11.8 µM] | activation [3] -11.5% [at 13.5 µM] | activation [4] -0.0734% [at 13.6 µM] | activity change, negative = cytotoxicity [5] 10.7% [at 13.5 µM] | activity change, negative = cytotoxicity [6] 9.92% [at 13.5 µM] | activity change, negative = cytotoxicity [7] 11.6% [at 13.5 µM] | activity, negative = inhibition [9] 19% [at 12.7 µM] | activation [10] 8.84% [at 15.9 µM] | activity, negative = inhibition [11] -1.12% [at 12.6 µM] | activation [12] 5.74% [at 15.8 µM] | activation [19] 1.21% [at 19 µM] | activity change, negative = inhibition [20] 19.1% [at 18.9 µM] | activity change, negative = inhibition [13] 0.405% [at 19 µM] | activation [15] -4.48% [at 19 µM] | activity change, negative = inhibition [16] 6.03% [at 18.9 µM]
